# Pf apPOL inh: Pf-apPOL DNA polymerase inhibition; inhibition, % at 10 µM; 210,000 tested, 0.25% active; AID 1794808; Recombinant Pf-apPOL, molecular beacon fluorescence, 1.5 h
# mHTT CaM bind: disrupts binding of mutant huntingtin to calmodulin | inhibition, % at 15 µM | 190,000 tested, 3.6% active | AlphaScreen His-mHTT/GST-CaM binding, luminescence | AID 1671202;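 note: 0% = both proteins with DMSO and 100% = one protein alone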
# The depositor's hits bear a star; · = no result shown; ! = a repeat was not active. Shown are actives, neighbours in structure and some others; about 3.5% of the full set was active somewhere. Cut-off read from the data, not from the text of the source: active = inhibition above about 50%; inactive = the rest.
SMILES,Pf apPOL inh,mHTT CaM bind
Cc1ccc([N+](=O)[O-])cc1S(=O)(=O)Nc1ccc(-c2cn3c(n2)SCC3)cc1,4,32
COc1ccc(-c2cc(C(F)(F)F)n3nc(C(=O)NC(C)C)c(Cl)c3n2)cc1OC,2,-2
O=c1[nH]c(CNC2CC2)nc2sc3c(c12)CCN(Cc1ccccc1)C3,3,28
COc1ccc(C(Nc2ccccn2)c2ccc3cccnc3c2O)cc1OC (stereo unspecified),-4,100*
Cc1ccc(C)c(NC(=O)C2CC(=O)N(CCc3c[nH]c4ccc(Cl)cc34)C2)c1 (stereo unspecified),1,67*
Cc1ccc(N2C(=O)CC(N3CCN(c4ccc(F)cc4)CC3)C2=O)cc1Cl (stereo unspecified),-1,3
CC(=O)C(=CN(C)C)Sc1ccccn1,1,·
CN1C(=O)C2CCCCN2c2ccc(C(=O)N3CCN(c4ccccn4)CC3)cc21 (stereo unspecified),0,11
O=C(Nc1nccn(-c2cccc(Cl)c2)c1=O)c1ccccn1,-3,-4
CN1C(=O)CCc2cc(NS(=O)(=O)c3ccc(Cl)c(Cl)c3)ccc21,-5,-2
Cn1cccc1C(=O)N1CCCC(COc2ccc(C(=O)NC3CC3)cc2)C1 (stereo unspecified),-2,15
Cc1ccc(-c2noc(CCn3nc(-c4ccccc4)ccc3=O)n2)cc1,0,17
COc1ccc(C2=NN3C(C2)c2cc(Cl)ccc2OC3(C)C)cc1 (stereo unspecified),-16,38
O=C(Nc1nnc(C2CC(=O)N(c3ccccc3)C2)o1)c1ccccc1F (stereo unspecified),-2,13
OC(COc1ccc(C23CC4CC(CC(C4)C2)C3)cc1)C[N+]1(Cc2ccccc2)CCOCC1 (stereo unspecified),-61,100*
CCc1ccc(-c2cn3ccn(-c4ccc(OC)cc4)c(=O)c3n2)cc1,-1,-7
Clc1ccc(C2=NN3C(C2)c2ccccc2OC3c2ccco2)cc1 (stereo unspecified),-2,87*
CC[C@H]1C(c2ccc(F)cc2)=NN(c2ccccc2)[C@@H]1CO,-6,-58
Cc1ccc(CN2C(=O)CN(CC(=O)NC3CCCCC3C)C(=O)C2c2ccccc2F)cc1 (stereo unspecified),-11,10
O=C1NC(=Nc2ccccc2Cl)S/C1=C\c1cccc([N+](=O)[O-])c1O,6,44
CSc1ccccc1NC(=O)C(c1ccccc1)n1cccc1 (stereo unspecified),15,60*
Cc1ccc2c(c1)N(CCC(C)C)N=C(C(=O)N1CCCCC1)S2(=O)=O,2,-10
O=C(c1ccccc1)C1CCN(C(=O)CSc2ccc(Cl)cc2)CC1,-5,·
Cc1cc(NC(c2cccc([N+](=O)[O-])c2)c2ccc3cccnc3c2O)no1 (stereo unspecified),1,100*
Cc1ccc(-c2cc(C(=O)N3CCN(c4ccc(F)cc4)CC3)ccn2)s1,33,74*
SMILES,Pf apPOL inh,mHTT CaM bind
Cc1cc(OCC(=O)N2CCCCC2CCN2CCOCC2)cc(C)c1Cl (stereo unspecified),-4,14
CCC(C(=O)N1CCc2cn(CCOC)c3cccc(c23)C1)c1ccccc1 (stereo unspecified),-3,63*
C=CCN(C1=NC(C)(C)C(=C)S1)c1ccc(C)cc1C,-6,·
COc1ccc2nc(SC(=O)c3ccccc3Cl)nc(C)c2c1,-7,99*
CCOC(=O)c1cnc2ccc(C(F)(F)F)cn2c1=O,-4,·
COc1cc(C2C(C#N)=C(N)OC(C)=C2C(C)=O)ccc1O (stereo unspecified),2,3

# From PubChem
